Measured values taken from PubChem BioAssay AID1347156 (National Center for Advancing Translational Sciences (NCATS), 2019).
Inconclusive results are not listed. The source made the active and inactive calls. The call rests on the fitted dose curve; in most records, active means well fitted cell-killing curve with a large enough effect; inconclusive means small, poorly fitted or top-dose-only effect; inactive means flat fitted curve, though single readings scatter.

Assay: DAPI mCherry counterscreen qHTS for Zika virus inhibitors; further: nearly all actives have a fitted effect of over 55% in size
Settings: Vero cells, DAPI nuclear count cytotoxicity, imaging 48-72 h, infected with Zika reporter virus, MOI 1; series mostly up to 32.6 µM; activity change, negative = cell loss: at the top concentration
Method in brief: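 Vero cells (5,000/well), plated overnight, given compounds then recombinant ZIKV-mCherry at MOI 1 for 48-72 hrs at 37 degrees C; PFA-fixed, Hoechst-stained and imaged; nuclei counted and mCherry-positive cells scored as percent infection.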
On the % scale 0 is the no-effect control and ±100 the full control effect; potency means the concentration at half of the fitted maximal effect.

Structure (SMILES) | Potency | activity change, negative = cell loss
CC(C)(C)Sc1c(CC(C)(C)C(=O)O)n(Cc2ccc(Cl)cc2)c2ccc(OCc3ccc4ccccc4n3)cc12 | 35.5 µM (active) | 
Nc1c(S(=O)(=O)O)cc(Nc2ccc(Nc3nc(Cl)nc(Nc4ccc(S(=O)(=O)O)cc4)n3)c(S(=O)(=O)O)c2)c2c1C(=O)c1ccccc1C2=O |  | -16.3% (inactive)
COc1c2occc2cc2ccc(=O)oc12 |  | -12.1% [at 49.1 µM] (inactive)
O=C(Nc1ccc(S(=O)(=O)N2CCOCC2)cc1)c1cc(Cl)ccc1NS(=O)(=O)c1ccc(Cl)s1 | 15.8 µM (active) | 
Cc1c(NS(=O)(=O)c2ccccc2)cc(C(C)C)c(O)c1S(=O)(=O)c1ccc(Cl)cc1 | 28.2 µM (active) | 
CC(=O)Oc1cc2c(c(C)c1OC(C)=O)CC=C1[C@@]2(C)CC[C@@]2(C)[C@H]3C[C@](C)(C(=O)O)CC[C@]3(C)CC[C@]12C | 2.82 µM (active) | 
O=c1c(O)c(-c2ccc(O)c(O)c2)oc2cc(O)cc(O)c12 |  | -12.9% (inactive)
Fc1cc(C2=Nn3c(COc4ccc(Cl)cc4Cl)nnc3S/C2=C\c2ccc(-c3ccc(Cl)cc3)o2)c(Cl)cc1Cl |  | -9.03% (inactive)
O=C(O)c1cnn(-c2nc3cc(OC(F)(F)F)c(Cl)cc3[nH]2)c1 |  | -7.21% (inactive)
O=C(Nc1cccc(C(=O)OCc2cc(=O)n3nc(C4CC4)sc3n2)c1)c1cccc(F)c1 |  | -10.7% (inactive)
O=C(Nc1cccc(C(=O)OCc2cc(=O)n3nc(C4CC4)sc3n2)c1)c1cccc(Cl)c1 |  | -11.2% (inactive)
CCOC(=O)c1ccc(Nc2nc3ccccc3nc2NS(=O)(=O)c2ccc(Cl)cc2)cc1 | 7.94 µM (active) | 
Cc1oc2c(cc(NS(=O)(=O)c3ccc(Cl)cc3)c3ccccc32)c1C(=O)OCc1ccccc1 |  | -13.3% (inactive)
CN(C)[C@@H]1C(=O)C(C(N)=O)=C(O)[C@@]2(O)C(=O)C3=C(O)c4c(O)cccc4C[C@H]3C[C@@H]12 |  | -13.2% (inactive)
COc1cccc(C(=O)Nc2ccc(C(=O)OCc3cc(=O)n4nc(C5CC5)sc4n3)cc2)c1 | 5.62 µM (active) | 
O=S(=O)(Nc1cc(Cl)c(Oc2cnc3ccccc3c2)c(Cl)c1)c1ccc(Cl)cc1Cl | 12.6 µM (active) | 

Structure (SMILES) | Potency | activity change, negative = cell loss
COc1ccc(-c2ccccc2)cc1NS(=O)(=O)c1cc(Cl)cc(Cl)c1O | 11.2 µM (active) | 
O=C1NC(=O)c2cc(Nc3ccccc3)c(Nc3ccccc3)cc21 | 31.6 µM (active) | 
O=C(NCc1ccc(Oc2ccccc2)cc1)c1nc(-c2cc(Br)c(O)c(Br)c2)no1 | 8.91 µM (active) | 
COC(=O)c1ccc([C@H]2Nc3ccc(S(=O)(=O)Nc4ccc(C)cc4)cc3[C@H]3C=CC[C@H]32)cc1 |  | -12.5% (inactive)
N#C/C(=C\c1ccc(-c2ccc(Cl)c(C(=O)O)c2)o1)c1nc2ccccc2[nH]1 |  | -14.4% (inactive)
Cc1cc(S(=O)(=O)Nc2ccc(C(=O)O)cc2)c(C)c(S(=O)(=O)c2ccc(Cl)cc2)c1 |  | -10.7% (inactive)
O=C(O)CCc1ccc(-c2ccc(Cl)cc2)n1-c1cccc(C(F)(F)F)c1 | 25.1 µM (active) | 
O=C(O)Cn1nnc(-c2ccc(OCc3cccc(C(F)(F)F)c3)cc2)n1 |  | -10.2% (inactive)
N#Cc1ccc(N2N=C3c4ccc(C(=O)O)cc4CC[C@@H]3[C@@H]2C2CCCC2)cc1Cl | 4.47 µM (active) | 
CCCCCCCCc1ccc(CCC(N)(CO)CO)cc1 | 10 µM (active) | 
Nc1c(N=Nc2ccc([N+](=O)[O-])cc2)c(S(=O)(=O)O)cc2cc(S(=O)(=O)O)c(/C=C/c3ccccc3)c(O)c12 |  | -17.4% (inactive)
O=C(O)c1cc(-n2c(/C=C\c3ccc(F)cc3)nc3ccccc3c2=O)ccc1Cl |  | -13.5% (inactive)
CO[C@H]1C[C@@H](O[C@@H]2/C(C)=C/C[C@@H]3C[C@@H](C[C@]4(CC[C@H](C)[C@@H](C5CCCCC5)O4)O3)OC(=O)[C@@H]3C=C(C)/C(=N/O)[C@H]4OC/C(=C\C=C\[C@@H]2C)[C@]43O)O[C@@H](C)[C@H]1O | 11.2 µM (active) | 
O=C(Nc1cccc(C(=O)Nc2ccc(S(=O)(=O)O)c3cc(S(=O)(=O)O)cc(S(=O)(=O)O)c23)c1)Nc1cccc(C(=O)Nc2ccc(S(=O)(=O)O)c3cc(S(=O)(=O)O)cc(S(=O)(=O)O)c23)c1 |  | -9.54% [at 16.3 µM] (inactive)
CCOc1ccc(C(=O)Nc2cccc(C(=O)OCc3cc(=O)n4nc(C5CC5)sc4n3)c2)cc1 | 11.2 µM (active) | 
